Hits are enriched below; roughly 3.2% of the tested compounds scored in any of these assays.
ERAP1 HTS inh: ERAP1 (human) enzyme inhibition; Q9NZ08; hit rate 0.15% among 340,000; AID 652197; inhibition, % at 10.7 µM; recombinant ERAP1, Leu-AMC fluorescence, 60 min;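 active = mean replicate inhibition of at least 30%, or all replicates individually reaching that 30% level; inactive = mean below 30% and not every replicate reaching it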;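 also: 0% = neutral control wells and 100% = L-leucinethiol positive control wells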
Target sequence (Q9NZ08 whole entry, looked up): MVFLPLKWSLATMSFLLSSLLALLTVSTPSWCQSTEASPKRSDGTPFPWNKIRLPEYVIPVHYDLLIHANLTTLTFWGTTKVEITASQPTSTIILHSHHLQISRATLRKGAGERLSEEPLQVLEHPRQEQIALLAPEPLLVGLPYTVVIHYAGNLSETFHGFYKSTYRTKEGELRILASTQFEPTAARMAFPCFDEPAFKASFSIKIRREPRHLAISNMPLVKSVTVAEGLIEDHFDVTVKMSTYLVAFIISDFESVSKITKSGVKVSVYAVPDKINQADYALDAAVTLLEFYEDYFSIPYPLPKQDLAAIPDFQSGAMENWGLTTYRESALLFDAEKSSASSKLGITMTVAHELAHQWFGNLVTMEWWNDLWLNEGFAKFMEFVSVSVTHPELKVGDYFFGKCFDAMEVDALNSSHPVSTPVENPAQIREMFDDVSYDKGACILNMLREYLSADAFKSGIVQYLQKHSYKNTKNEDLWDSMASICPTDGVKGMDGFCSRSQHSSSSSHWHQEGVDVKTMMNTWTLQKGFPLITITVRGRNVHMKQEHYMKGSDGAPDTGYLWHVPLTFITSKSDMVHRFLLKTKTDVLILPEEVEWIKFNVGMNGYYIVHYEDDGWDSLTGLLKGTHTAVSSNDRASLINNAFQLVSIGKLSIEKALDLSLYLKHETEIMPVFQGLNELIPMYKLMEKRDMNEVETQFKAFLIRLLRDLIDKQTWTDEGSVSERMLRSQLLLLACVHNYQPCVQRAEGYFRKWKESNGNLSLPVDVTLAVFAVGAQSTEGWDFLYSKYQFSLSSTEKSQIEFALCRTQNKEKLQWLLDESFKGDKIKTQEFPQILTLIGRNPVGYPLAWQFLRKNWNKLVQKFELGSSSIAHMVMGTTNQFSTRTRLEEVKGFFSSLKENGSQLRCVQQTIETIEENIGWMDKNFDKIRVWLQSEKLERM
PGC1a acetyl inh: lowers PGC1a acetylation signal in U2OS cells | AlphaScreen anti-acetyl-lysine; with virally co-expressed GCN5 acetyltransferase | inhibition, % at 15.6 µM | hit rate 0.17% among 350,000 | AID 651687;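 active = every replicate shows inhibition of at least 40%; inconclusive = mean inhibition at least 40% but some replicate below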;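 also: 0% = neutral control wells and 100% = positive control wells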
DENV2 CPE: protects cells from dengue virus 2 cytopathic effect. DENV2-infected cells, cytopathic effect rescue, plate reader. CPE inhibition, % at 9.99 µM. hit rate 1.7% among 350,000. AID 651640; in the data active = CPE inhibition above about 20%, passing the limit was not always enough; inconclusive = no clear call, values can overlap the other calls; tested in BHK-21 cells;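 also: 0% = median of neutral control wells and 100% = median of positive control wells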
INS-1E GSIS act: primary screen for activators of insulin secretion dependent on glucose, INS-1E cells, GLuc reporter luminescence | activation, % at 16.6 µM | hit rate 0.61% among 370,000 | INS-1E GLuc reporter insulin secretion, 2-3 h | AID 743287;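 active = lowest replicate activation of at least 40%, so every replicate reaches that level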;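 also: 0% = median of neutral control wells and 100% = median of IBMX positive control wells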
Ecoli rRNA inh: inhibits bacterial ribosomal RNA function over humanized ribosomes; E. coli WT GFP vs humanized-ribosome RFP mutants, fluorescence, 24 h; stronger effect = lower value; DMSO median 0, no signal -100; GFP signal change (wild-type ribosome), % (test concentration not listed); hit rate 1.6% among 350,000; AID 720706;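 active = significant combined selectivity score with lowered wild-type GFP, culture density cut under 30%, mutant RFP and density less affected; inactive = any of these conditions unmet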
CaV13 FRET inh: Primary screen for inhibitors of IQ motif and Ca2+-dependent inactivation inhibitor domain binding in CACNA1D, Förster resonance energy transfer in living cells, … | inhibition, % at 12.3 µM | HEK cells, CFP/YFP FRET ICDI-IQ, plate reader, 10 min; percent FRET-ratio fall versus neutral wells | hit rate 0.098% among 340,000 | AID 743397;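 active = mean replicate inhibition of at least 30% and at least 1% of replicates passing that level; inconclusive = only one of the two criteria is met; inactive = neither criterion is met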;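 also: 0% = median of the neutral control wells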
* = called active by the depositor; u = inconclusive; x = no result given.

SMILES | ERAP1 HTS inh | PGC1a acetyl inh | DENV2 CPE | INS-1E GSIS act | Ecoli rRNA inh | CaV13 FRET inh
C[C@H](O)C#Cc1ccc2c(c1)O[C@@H](CN(C)Cc1cncnc1)[C@H](C)CN([C@@H](C)CO)S2(=O)=O | x | 7 | x | 23 | 1 | x
CCCCCCCn1c2c(c(=N)c3c1CCC3)CCCC2 | 83* | -2 | 3 | x | -50 | -18
C=Cc1ccc(Cn2c(C)c(C(=O)NCc3cccc(C(F)(F)F)c3)sc2=O)cc1 | x | x | 57* | 10 | -5 | 22
Cc1ccc(NC2=C(Cl)C(=O)OC2OC(=O)c2ccccc2)c(C)c1 (stereo not drawn) | 3 | 2 | 5 | -23 | -41* | -1
CCCCNC(=S)N1CCN(c2ccc(C(C)=O)cc2)CC1 | x | x | 10 | -29 | -22* | -7
CCCN(C)C[C@H]1OCCCC[C@H](C)Oc2ccc(NC(=O)CCC(F)(F)F)cc2C(=O)N([C@@H](C)CO)C[C@H]1C | x | 4 | x | 19 | 0 | x
CNC[C@@H]1Oc2ccc(NS(=O)(=O)c3cn(C)cn3)cc2CC(=O)N([C@@H](C)CO)C[C@H]1C | 2 | 2 | 0 | 6 | -2 | x
O=C(O)c1ccc(C2NCC(c3ccccc3Cl)c3c2[nH]c2ccccc32)cc1 (stereo not drawn) | -5 | 1 | 17 | 10 | -37* | -2
Cc1noc(C)c1NC(=O)Nc1cccc2c1O[C@@H](CN(C)C(=O)NC(C)C)[C@@H](C)CN([C@@H](C)CO)C2=O | 0 | -10 | -3 | 1 | 1 | x
C[C@@H]1CN([C@H](C)CO)C(=O)c2cc(NC(=O)CCC(F)(F)F)ccc2O[C@@H]1CN(C)S(=O)(=O)c1ccc(F)cc1 | -1 | 1 | 0 | -5 | -1 | x
CCN(c1ccccc1)S(=O)(=O)c1cccc(C(=O)NCC(c2ccc(F)cc2)N2CCOCC2)c1 (stereo not drawn) | 0 | 4 | -2 | -47 | -25* | -6
O=C(c1ccc(F)cc1)N1CC(=O)N2[C@@H](CO)[C@H](c3ccc(-c4ccccc4F)cc3)[C@@H]2C1 | 0 | -5 | 13 | -3 | 2 | x
Cc1cc(C)c2nc(N(CCCN(C)C)C(=O)c3ccc4c(c3)CCCC4)sc2c1 | 0 | x | 5 | 40* | -29 | -6
CS(=O)(=O)N1CCCCN2[C@H](CO)[C@H](c3ccc(C#Cc4ccccn4)cc3)[C@@H]2C1 | 0 | 14 | 33* | 4 | 4 | x
CCOc1ccccc1N(CC(=O)Nc1ccc(OC)cc1OC)S(=O)(=O)c1ccccc1 | 3 | 4 | -14 | x | 0 | -5
C[C@@H]1CN([C@@H](C)CO)C(=O)Cc2cc(NS(=O)(=O)c3cn(C)cn3)ccc2O[C@H]1CN(C)Cc1ccc(Cl)c(Cl)c1 | 14 | 2 | x | -15 | -3 | x
CCOc1cccc(/C=N/NC(=O)c2cc(C3CC3)[nH]n2)c1O | 0 | x | -7 | 7 | -17* | -7
O=C(/C=C/c1ccc(Br)cc1)c1ccc(NC2=NCCCS2)cc1 | -5 | x | 2 | 0 | -13 | -21
C[C@@H]1CN([C@H](C)CO)C(=O)c2cc(NS(=O)(=O)c3ccc(Cl)cc3)ccc2O[C@H]1CN(C)C(=O)Nc1cccc2ccccc12 | 4 | -29 | 1 | -10 | -2 | x
COC(=O)C1=C(C)N(Cc2cccc(C(F)(F)F)c2)C(=NCc2cccc(C(F)(F)F)c2)NC1c1ccc(Cl)cc1 (stereo not drawn) | 2 | x | u | 785* | -44 | -3
COc1ccc(C(=O)CSc2nnc(CNc3ccc(C)cc3C)o2)cc1 | x | -3 | x | 59* | x | -5
COC(=O)C1=C(C)N(C)C(=NCc2ccc(OC)cc2)NC1c1ccc(F)cc1 (stereo not drawn) | 1 | x | 50* | x | 13 | -9
O=C(O)CCCCCN1C(=O)/C(=C\c2cn(-c3ccccc3)nc2-c2cccs2)SC1=S | -1 | -5 | 60* | 18 | 8 | -2
COC(=O)C1=C(C)N(Cc2ccccc2C(F)(F)F)C(=NCc2ccccc2)NC1CCc1ccccc1 (stereo not drawn) | -7 | x | 91* | -31 | -41 | -5
Cc1ccc(-c2cnc3c(c2)C(=O)N([C@@H](C)CO)C[C@@H](C)[C@H](CN(C)C(=O)Cc2ccccc2)O3)cc1 | -2 | 18 | -6 | -22 | -8 | x
SMILES | ERAP1 HTS inh | PGC1a acetyl inh | DENV2 CPE | INS-1E GSIS act | Ecoli rRNA inh | CaV13 FRET inh
Cc1cc(C)c2cc(C(=O)Nc3ccc(C)c(F)c3)[nH]c2c1 | 4 | 0 | -5 | -2 | -4 | -4
Cc1ccc2c(CC(=O)N3CCN(S(=O)(=O)c4cccs4)CC3)coc2c1 | x | 4 | x | x | x | -2
O=C(N1CCN(Cc2ccc3c(c2)OCO3)CC1)C(Cl)(Cl)Cl | 1 | 12 | 4 | -2 | -19* | -4
Cc1ccc(-c2nc3c(=O)n(C)c4ccccc4c3o2)cc1 | x | -2 | x | 79* | x | x
N#C[C@H]1[C@@H](c2ccccc2C2=CCCCC2)[C@@H](CO)N1C(=O)NC1CCCC1 | -1 | 1 | 22* | -1 | 1 | x
CC(=O)NC(c1cccc(F)c1)c1nc(-c2cccc(C(=O)O)c2)cs1 (stereo not drawn) | 3 | -13 | 7 | 35 | -7 | -5
CN1c2ccc(-c3ccc(C#N)cc3)cc2[C@@H]2[C@@H](CCN2C(=O)Nc2cccc(F)c2)[C@@H]1CO | -2 | 13 | -10 | 3 | -10 | x
Cc1cccc(NC(=S)NC(C)CCc2ccccc2)c1 (stereo not drawn) | 1 | x | 45* | -7 | -26 | -5
Cc1ccc(NC(=O)CN2C(=O)N/C(=C/c3ccc(C)s3)C2=O)cc1 | x | x | x | 99* | x | -9
C=C1SC(=Nc2c(C)cccc2Cl)N(C(=O)c2sc3ccccc3c2Cl)C12CCCCC2 | 3 | x | 11 | 135* | 5 | -15
CC(=O)C1=C(C)N(Cc2ccccc2)C(=O)N[C@@H]1c1cccc(C(F)(F)F)c1 | -1 | -3 | -20 | -4 | -21* | -11
CC(C)NC(=O)N(C)C[C@H]1OCCCC[C@@H](C)Oc2ccc(NC(=O)c3ccccc3)cc2C(=O)N([C@H](C)CO)C[C@@H]1C | 0 | -3 | -3 | 3 | -1 | x
O=C(NC(=S)N1CCCc2ccccc21)c1ccco1 | 1 | -11 | 5 | -14 | -3 | -3
C#CCNC(=O)C1=C[C@@H](c2ccc3c(c2)OCO3)C[C@@H](OCCCCO)O1 | 3 | -1 | -14 | 27 | 6 | -6
C[C@@H]1CN([C@@H](C)CO)C(=O)c2cc(NC(=O)CCN3CCOCC3)ccc2O[C@@H]1CN(C)S(=O)(=O)c1cccs1 | 1 | 3 | 2 | 11 | -2 | x
COc1ccc(-c2cnc3c(c2)C(=O)N([C@H](C)CO)C[C@H](C)[C@H](CN(C)C(=O)Cc2ccccn2)O3)cc1 | -2 | -8 | -4 | 19 | 5 | x
CCOC(=O)Cc1cc(=O)n2[nH]c(-c3ccc(C)cc3)cc2n1 | x | 19 | x | 65* | x | -5
Cc1nonc1C(=O)N/N=C/c1ccc(O)cc1O | 2 | -6 | 3 | 12 | -22* | -4
C[C@H]1CN([C@@H](C)CO)C(=O)c2cccc(NC(=O)c3cnccn3)c2O[C@H]1CN(C)Cc1ccc(Cl)c(Cl)c1 | -5 | -4 | 23* | -10 | -11 | x
COc1cc(C(=S)N2CCCC2)ccc1OCc1ccc(C)cc1 | -1 | x | 47* | -3 | -17 | -2
Cc1ccc(CNC(=O)c2ccc(Br)o2)cc1 | -4 | -1 | 0 | -7 | -18* | -7
